According to PubChem BioAssay (NCATS):
Values joined by “and” are separate entries in the source; they are usually repeats but may differ in a detail not shown here. Equal values may be shown once. A number with no mark means an inactive call. Inconclusive results are not listed. Where a call stands in place of a potency, no number is given. Active and inactive are the calls of the source. Unless noted, calls follow the shape of the dose curve; as a rule, active = well fitted curve in the direction sought with a large enough effect; inconclusive = small, poorly fitted or top-dose-only effect, or another doubt; inactive = no such curve, though single readings can be large; an effect the other way counts as inactive or inconclusive.

Key:
[1] = qHTS for Inhibitors of Plasmodium falciparum (DD2) proliferation (AID 504314);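 also: parasite DNA measured by SYBR Green fluorescence after red cell lysis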
Procedure, shortened: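 Quantitative HTS growth inhibition: SYBR Green I binding to parasite DNA after 72 h drug exposure of infected erythrocytes (0.3% parasitemia, 2.5% hematocrit). Signals normalized per plate to inhibitor and vehicle wells.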

[2] = qHTS for Inhibitors of Plasmodium falciparum (7G8) proliferation (AID 504316); also: nearly all actives have a fitted effect of over 65% in size; also: potency is read from the fitted curve at half-maximal effect
Procedure, shortened: (§1)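 Erythrocytes infected with P. falciparum line (0.3% parasitemia, 2.5% hematocrit final) incubated with compounds 72 h at 37 °C, 5% CO2; SYBR Green lysis buffer added, fluorescence read next day. Normalized to 0.29 uM artemisinin and DMSO.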

[3] = qHTS for Inhibitors of Plasmodium falciparum (HB3) proliferation (AID 504318); also: nearly all actives have a fitted effect of over 60% in size; also: potency is read from the fitted curve at half-maximal effect
Procedure, shortened: as §1

[4] = qHTS for Inhibitors of Plasmodium falciparum (CP250) proliferation (AID 504320)
Procedure, shortened: as §1

[5] = molecular target: Atrial natriuretic peptide receptor 1 (Homo sapiens) (UniProt P16066); assay: Natriuretic polypeptide receptor (hNpr1) antagonism - Pilot CMLD screen (AID 1347052; calls by dose curve;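 also: HEK293 cells with hNpr1 stimulated by hNppA peptide at 0.1 nM; cGMP level read as GloSensor luciferase luminescence after agonist stimulation; series mostly up to about 9.2 µM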)
Chain of Atrial natriuretic peptide receptor 1 (Homo sapiens) (P16066 whole entry, looked up): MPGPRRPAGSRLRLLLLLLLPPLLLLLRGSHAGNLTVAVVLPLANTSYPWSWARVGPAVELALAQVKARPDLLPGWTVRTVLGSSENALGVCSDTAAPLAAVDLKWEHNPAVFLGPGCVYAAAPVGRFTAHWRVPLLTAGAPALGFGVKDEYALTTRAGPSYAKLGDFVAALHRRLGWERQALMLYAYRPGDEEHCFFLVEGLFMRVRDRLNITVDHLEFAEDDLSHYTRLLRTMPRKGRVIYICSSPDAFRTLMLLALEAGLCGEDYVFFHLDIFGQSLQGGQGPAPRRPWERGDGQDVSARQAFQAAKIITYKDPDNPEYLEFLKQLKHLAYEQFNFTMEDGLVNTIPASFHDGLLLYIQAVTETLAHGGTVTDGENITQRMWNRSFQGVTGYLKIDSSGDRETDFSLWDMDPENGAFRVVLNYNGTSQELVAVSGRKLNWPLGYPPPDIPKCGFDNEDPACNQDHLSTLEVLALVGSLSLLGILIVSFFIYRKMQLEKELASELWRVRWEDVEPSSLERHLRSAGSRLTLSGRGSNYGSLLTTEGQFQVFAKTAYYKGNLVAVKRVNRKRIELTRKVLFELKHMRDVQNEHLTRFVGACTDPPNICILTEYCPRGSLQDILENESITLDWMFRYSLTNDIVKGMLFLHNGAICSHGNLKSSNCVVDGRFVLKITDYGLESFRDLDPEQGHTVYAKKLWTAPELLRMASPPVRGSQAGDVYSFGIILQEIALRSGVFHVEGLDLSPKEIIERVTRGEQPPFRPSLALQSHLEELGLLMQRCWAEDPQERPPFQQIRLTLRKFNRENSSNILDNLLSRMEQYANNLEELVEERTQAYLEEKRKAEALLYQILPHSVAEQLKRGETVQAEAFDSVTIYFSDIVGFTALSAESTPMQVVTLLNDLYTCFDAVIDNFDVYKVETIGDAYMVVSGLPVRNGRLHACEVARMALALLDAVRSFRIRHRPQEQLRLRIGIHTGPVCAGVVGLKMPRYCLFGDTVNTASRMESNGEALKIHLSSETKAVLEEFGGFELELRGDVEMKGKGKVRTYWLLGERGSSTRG

[6] = qHTS for Inhibitors of Plasmodium falciparum (GB4) proliferation (AID 504315); also: nearly all actives have a fitted effect of over 50% in size
Procedure, shortened: as §1

[7] = molecular target: Cytochrome P450 3A4 (Homo sapiens) (UniProt P08684); assay: qHTS Assay for Inhibitors and Substrates of Cytochrome P450 3A4 (AID 884); also: potency is read from the fitted curve at half-maximal effect; nearly all actives have a fitted effect of over 50% in size
Chain of Cytochrome P450 3A4 (Homo sapiens) (P08684 whole entry, looked up): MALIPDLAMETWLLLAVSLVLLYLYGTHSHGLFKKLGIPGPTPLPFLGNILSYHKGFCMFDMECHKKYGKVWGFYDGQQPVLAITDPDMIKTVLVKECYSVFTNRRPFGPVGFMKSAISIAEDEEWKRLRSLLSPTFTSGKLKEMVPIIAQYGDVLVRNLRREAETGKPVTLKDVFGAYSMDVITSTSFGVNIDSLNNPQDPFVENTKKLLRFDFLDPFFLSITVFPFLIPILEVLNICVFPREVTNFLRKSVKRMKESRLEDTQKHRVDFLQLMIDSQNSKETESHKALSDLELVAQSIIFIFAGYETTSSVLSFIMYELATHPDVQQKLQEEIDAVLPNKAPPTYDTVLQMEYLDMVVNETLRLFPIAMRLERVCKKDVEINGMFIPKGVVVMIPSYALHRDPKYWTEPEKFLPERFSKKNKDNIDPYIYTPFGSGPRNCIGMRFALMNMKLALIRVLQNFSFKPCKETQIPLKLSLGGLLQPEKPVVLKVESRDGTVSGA
Procedure, shortened: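 20 nM human CYP3A4 with 25 uM Luciferin-PPXE (at KM) in 200 mM KPO4, preincubated 10 min with compound; NADPH regeneration started a 60 min RT reaction. Luciferin detected by luminescence, normalized to 57 uM ketoconazole as full inhibition.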

[8] = molecular target: Cytochrome P450 3A4 (Homo sapiens) (UniProt P08684); assay: qHTS Assay for Activators of Cytochrome P450 3A4 (AID 885); also: nearly all actives have a fitted effect of over 65% in size
Procedure, shortened: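 Steps: enzyme/substrate mix dispensed; compound added, 10 min RT; NADPH regeneration solution added, 60 min RT; luciferin detection buffer stops reaction; 20 min later luminescence measured.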

Compound | Potency [1] | Potency [2] | Potency [3] | Potency [4] | Potency [5] | Potency [6] | activity, negative = inhibition [1] | Potency [7] | activity change, positive = activation [8]
COC(=O)C1=C(C)N(CC2CC2)C(=NCCc2cccnc2)NC1c1ccccc1 (stereo not drawn) | inactive | inactive | inactive | inactive | inactive |  |  |  | 
COC(=O)C1=C(C)N(Cc2ccccc2)C(=NCCc2c[nH]c3ccccc23)NC1c1ccc(Br)cc1 (stereo not drawn) | inactive | inactive | inactive |  | inactive |  |  |  | 
CCOC(=O)NN=C1C[C@@H](O)[C@@H](O)[C@@H]2[C@H]3C(=O)N(C4CCCCC4)C(=O)[C@@H]3CC[C@H]12 | inactive |  |  | inactive | inactive | inactive |  |  | 
CC(CCC(=O)OC[C@H]1O[C@H](C#Cc2ccccc2)C=C[C@H]1Oc1ccc(C)cc1)=NO[C@@H](C)c1cn([C@H](CO)Cc2ccccc2)nn1 | inactive | inactive | inactive | inactive | inactive |  |  |  | 
COc1ccc(-c2nc3c(c4c2C[C@H](c2ccccc2)OC4)CN(C(=O)c2cc(I)ccc2F)CC3)c(C)c1 |  | 1.9 µM (active) |  |  | inactive |  | -3.98% [at 1.12 µM] |  | 
CC(=O)C1=C(C)N(Cc2ccccc2)C(=O)NC1c1cccc(F)c1 (stereo not drawn) | inactive | inactive | inactive | inactive | inactive |  |  |  | 
COc1cccc([C@H]2Oc3ccc(OC)cc3C(=NO[C@@H](C)c3cc(-c4c(C)cc(C)cc4C)no3)[C@H]2O)c1 | inactive | inactive | inactive |  | inactive |  |  |  | 
CC=CC(=O)C[C@H]1CC[C@@H](C)[C@@H](CCO)O1 | inactive |  |  | inactive | inactive | inactive |  |  | 
COc1cccc(CO[C@H]2C=C[C@@H](c3ccccc3)O[C@H]2CO)c1 | inactive | inactive | inactive | inactive | inactive |  |  |  | 
COC(=O)CC=C1c2ccc(F)cc2[C@@H](OC)[C@@H]1C | inactive | inactive | inactive |  | inactive |  |  |  | 
CC(C)=CCC12CC3[C@@H](O)C(C(=O)c4ccccc4)(C1=O)C(=O)C(CC=C(C)C)(C2=O)C3(C)C (stereo partly drawn) | inactive | inactive |  |  | inactive |  |  |  | 
CC[C@H](C)[C@@H](NC(=O)O[C@@H]1C(=O)c2ccc(OC)cc2O[C@H]1c1ccc2c(c1)OCO2)C(=O)OC | inactive | inactive | inactive | inactive | inactive |  |  |  | 
CCCCc1nc2c(c3c1C[C@H](C)OC3)CN(S(=O)(=O)c1ccc(C)cc1)CC2 | inactive | inactive | inactive | inactive | inactive |  |  |  | 
CC(=O)C1=C(C)N(CC#C[Si](C)(C)C)C(=O)N(C(C)=O)C1c1ccccc1 (stereo not drawn) | inactive | inactive | inactive |  | inactive |  |  |  | 
CCOC(=O)CN1C(=O)NC(c2cccc(C(F)(F)F)c2)C(C(=O)OC)=C1C (stereo not drawn) | inactive | inactive | inactive | inactive | inactive |  |  |  | 
CCOC(=O)C1=C(CCl)NC(=O)N(C(C)=O)C1c1ccccc1 (stereo not drawn) | inactive | inactive | inactive |  | inactive |  |  |  | 
COc1ccc(-c2nc3c(c4c2C[C@H](c2ccccc2)OC4)CN(S(=O)(=O)c2ccc(C)cc2)CC3)c(C)c1 |  | 1.69 µM (active) and 1.9 µM (active) | 2130 nM (active) |  | inactive |  | -0.2% [at 1.12 µM] |  | 
COc1ccc(-c2cnnc(CCCn3ccnc3-c3ccccc3)n2)cc1 | inactive |  |  |  | inactive | inactive |  | 6310 nM (active) | -71.9% [at 11.4 µM]
C[C@@H]1C=CCC(=O)OC[C@H](C)C(=O)OC[C@H]2O[C@H]1C=C[C@H]2O | inactive | inactive | inactive | inactive | inactive |  |  |  | 
CC(C)(C(O)c1ccc([N+](=O)[O-])cc1)[N+](=O)[O-] (stereo not drawn) | inactive | inactive | inactive | inactive | inactive |  |  |  | 
COc1ccc(O[C@H]2C=C[C@@H](c3ccccc3)O[C@H]2CON=C2[C@H]3CCn4c(=O)n(-c5ccccc5)c(=O)n4[C@@H]3[C@H](O)[C@@H]3O[C@H]23)cc1 | inactive | inactive | inactive | inactive | inactive |  |  |  | 
C[C@@H]1CC2=CCCC2[C@]2(O1)C(=O)Nc1cccc(Br)c12 (stereo partly drawn) | inactive | inactive | inactive | inactive | inactive |  |  |  | 
COC(=O)CC(Oc1c(C)n(C)c2ccccc2c1=O)c1ccccc1 (stereo not drawn) | inactive | inactive | inactive | inactive | inactive |  |  |  | 
COC(=O)N[C@@H](CCc1ccccc1)[C@]1(C(C)=O)CCCC1=O | inactive | inactive | inactive | inactive | inactive |  |  |  | 
CCN1C(=NCCCCO)N[C@@H](CCc2ccccc2)[C@H](C(=O)OC)[C@H]1C | inactive | inactive | inactive | inactive | inactive |  |  |  | 
CCN1C(=NCCc2c[nH]c3ccccc23)NC(c2ccccc2)C(C(=O)OC)=C1C (stereo not drawn) | inactive | inactive | inactive | inactive | inactive |  |  |  | 
C[C@H]1C[C@@H](C)O[C@@]2(C1)C(=O)N(CC1CC1)c1ccccc12 | inactive | inactive | inactive | inactive | inactive |  |  |  | 
COC(=O)C1=C(C(=O)OC)[C@@H]2Nc3ccccc3[C@@]23C[C@@H](C(=O)OC)N(C(=O)COCc2ccccc2)C3=N1 | inactive | inactive | inactive | inactive | inactive |  |  |  | 

Compound | Potency [1] | Potency [2] | Potency [3] | Potency [4] | Potency [5] | Potency [6] | activity, negative = inhibition [1] | Potency [7] | activity change, positive = activation [8]
O=C1OC2(CCCCC2)CC2=C1[C@H]1O[C@](c3ccsc3)(Cc3ccccc31)O2 | inactive | inactive | inactive | inactive | inactive |  |  |  | 
CC(=O)OC[C@H]1O[C@@H](ON=CC[C@@H]2C=C[C@@H](OC(C)=O)[C@@H](COC(C)=O)O2)[C@@H](OC(C)=O)[C@@H](OC(C)=O)[C@@H]1OC(C)=O | inactive | inactive | inactive | inactive | inactive |  |  |  | 
C[C@H]1COc2c(N3CCN(C)CC3)c(F)cc3c(=O)c(C(=O)NCc4ccco4)cn1c23 | inactive | inactive | inactive | inactive | inactive |  |  |  | 
COc1cccc(CO[C@H]2C=C[C@@H](c3ccccc3)O[C@H]2CN=[N+]=[N-])c1 | inactive | inactive | inactive | inactive | inactive |  |  |  | 
C=CCC(C)(NCc1ccccc1)C(=O)OCC (stereo not drawn) | inactive | inactive | inactive | inactive | inactive |  |  |  | 
CCOC(=O)NN=C1C[C@@H](O)[C@@H](O)[C@@H]2[C@H]3C(=O)N(Cc4ccc5c(c4)OCO5)C(=O)[C@@H]3CC[C@@H]12 | inactive | inactive | inactive | inactive | inactive |  |  |  | 
CC(=O)Nc1ccc(S(=O)(=O)N2CCc3nc(-c4ccccc4)c4c(c3C2)CO[C@@H](C)C4)cc1 |  | inactive | inactive | inactive | inactive |  | -1.41% [at 1.12 µM] |  | 
Cc1cccc(C)c1Nc1oc(-c2ccccc2)nc1C(C)(C)C | inactive | inactive | inactive | inactive | inactive |  |  |  | 
COC(=O)[C@H]1[C@H](CCc2ccccc2)NC(=O)N(Cc2ccccc2)[C@H]1C | inactive | inactive | inactive | inactive | inactive |  |  |  | 
O=C1CCC=C1C(O)CCc1ccccc1 (stereo not drawn) | inactive | inactive | inactive | inactive | inactive |  |  |  | 
CCOC(=O)NN=Cc1ccccc1-c1cc(OC)ccc1OC | inactive | inactive | inactive | inactive | inactive |  |  |  | 
CCCCc1cc2c(cn1)=C(OC(=O)c1ccco1)C(C)(OC(=O)CC)C(=O)C=2 (stereo not drawn) |  | 1.51 µM (active) | inactive | inactive | inactive |  | 5.3% [at 1.12 µM] |  | 
COC(=O)C[C@H]1c2ccccc2C2=C(C[C@@H](C)[C@H]3C(=O)N(c4ccccc4)C(=O)[C@@H]23)N1C(=O)OC |  | inactive | inactive | inactive | inactive |  | 2.35% [at 1.12 µM] and 0.352% [at 1.12 µM] |  | 
COC(=O)c1c(C(=O)OC)c2c3cc(OC)c(OC)cc3ccn2c1C(=O)OC | inactive | inactive | inactive | inactive | inactive |  |  |  | 
CCN1C(=NCCCOC(C)C)N[C@@H](CCc2ccccc2)[C@H](C(=O)OC)[C@H]1C | inactive | inactive | inactive | inactive | inactive |  |  |  | 
CC(C)=CCCC(C)=CCON=C1C[C@@H](O)[C@@H](O)[C@@H]2[C@H]3C(=O)N(C[C@@H]4CCCO4)C(=O)[C@@H]3CC[C@@H]12 | inactive | inactive | inactive | inactive | inactive |  |  |  | 
C=CC1=C2C=C(C3CC3)N(CCN3CCOCC3)C=C2C(=O)C(C)(OC(=O)c2ccco2)C1=O (stereo not drawn) | inactive | inactive | inactive | inactive | inactive |  |  |  | 
COC1=C[C@H](C(=O)NCc2ccccn2)[C@@]2(C)Cc3ccccc3[C@@H]2CC1=O | inactive | inactive | inactive | inactive | inactive |  |  |  | 
Cc1cc2c(nc1C)CCCN2CC(O)CN1CCCc2nc(-c3ccc(Br)cc3)ccc21 (stereo not drawn) | inactive | inactive | inactive | inactive | inactive |  |  |  | 
COC(=O)CC=C[C@@H](C)[C@H](NC(=O)OCC(Cl)(Cl)Cl)c1ccc2ccccc2c1 | inactive | inactive | inactive | inactive | inactive |  |  |  | 
C=CCCCN1C(=O)NC(c2ccccc2)C(C(=O)OC)=C1C (stereo not drawn) | inactive | inactive | inactive | inactive | inactive |  |  |  | 
COc1ccc2c(c1)C(=O)[C@@H](OC(=O)NS(=O)(=O)c1ccc(F)cc1)[C@H](c1ccc(OC)c(Br)c1)O2 | inactive | inactive | inactive | inactive | inactive |  |  |  | 
CCOC(=O)CN1C(=O)NC(CCc2ccccc2)C(C(C)=O)=C1C (stereo not drawn) | inactive | inactive | inactive | inactive | inactive |  |  |  | 
COC(=O)CC=C[C@@H](C)[C@@H](C=NOC[C@@H](C)[C@H](OCc1ccccc1)C(C)C)NS(=O)(=O)c1ccc(C)cc1 | inactive | inactive | inactive | inactive | inactive |  |  |  | 
C=CC[C@@H]1C=C[C@@H](ON=C2[C@H]3CCn4c(=O)n(-c5ccccc5)c(=O)n4[C@@H]3[C@H](O)[C@@H]3O[C@H]23)[C@@H](CO)O1 | inactive | inactive | inactive | inactive | inactive |  |  |  | 
CCN1C(=NCc2ccc3c(c2)OCO3)NC(CCc2ccccc2)C(C(=O)OC)=C1C (stereo not drawn) | inactive | inactive | inactive | inactive | inactive |  |  |  | 
CCOC(=O)NN=C1C[C@@H](O)[C@@H](O)[C@@H]2[C@H]3C(=O)N(Cc4ccc5c(c4)OCO5)C(=O)[C@@H]3CC[C@H]12 | inactive | inactive | inactive | inactive | inactive |  |  |  | 
